According to the supplement of paper PMC9262897, “Low-cost anti-mycobacterial drug discovery using engineered E. coli” (Nature Communications, 2022):
Where a name gives a salt, the structure may show the parent alone. ± gives the standard deviation of the averaged measurements.

The compounds below were run on E. coli TESEC Mtb Alr (assay: growth (OD600 after 10 h); higher = more growth (less inhibition)). Conditions: arabinose 100 nM; compound 0.1 mM; raw OD600 reference: median of DMSO wells 0.413, cell-free background 0.052.
Protocol: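 TESEC Mtb Alr E. coli (ΔaraC ΔtolC ΔentC Δalr ΔdadX, arabinose-inducible Mtb Alr) or the Alr+ wild-type control strain, grown in defined M9-fructose medium without D-alanine in 96-well plates with Prestwick library compounds at 0.1 mM and 1% DMSO. Low Alr induction is 0.1 µM arabinose and high induction is 10 mM arabinose.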
In the case of O=C1OC(CN2CCOCC2)CN1/N=C/c1ccc([N+](=O)[O-])o1 (stereo not given) [Furaltadone hydrochloride], the growth is reported as 0.0601 ± 0.0022. CN(C)CCCN1c2ccccc2CCc2ccccc21 [Imipramine hydrochloride] was tested, and the growth was 0.408 ± 0.0092. CCOC(=O)O[C@]1(C(=O)OCCl)CC[C@H]2[C@@H]3CCC4=CC(=O)C=C[C@]4(C)[C@H]3[C@@H](O)C[C@@]21C [Loteprednol etabonate] showed a growth of 0.371 ± 0.017. Work on CCCNC(C)C(=O)Nc1ccccc1C (stereo not given) [Prilocaine hydrochloride] yielded a growth of 0.427 ± 0.012. For NS(=O)(=O)c1cc2c(cc1Cl)NCNS2(=O)=O [Hydrochlorothiazide], the growth was 0.41 ± 0.014. For Cc1cc2c(s1)Nc1ccccc1N=C2N1CCN(C)CC1 [Olanzapine], the growth was 0.403 ± 0.014. In the case of Nc1ccc(C(=O)O)c(O)c1 [4-aminosalicylic acid], the growth is reported as 0.422 ± 0.0061. Compound CC(=O)Oc1ccc(C(c2ccc(OC(C)=O)cc2)c2ccccn2)cc1 [Bisacodyl] has a growth of 0.39 ± 0.0062. For CN(Cc1cnc2nc(N)nc(N)c2n1)c1ccc(C(=O)N[C@@H](CCC(=O)O)C(=O)O)cc1 (racemic) [Amethopterin (R,S)], the growth was 0.244 ± 0.13. For CC(C(=O)O)c1ccc(C(=O)c2ccccc2)s1 (stereo not given) [Tiaprofenic acid], the growth was 0.382 ± 0.02. In the case of Nc1c2ccccc2nc2ccccc12 [Aminacrine], the growth is reported as 0.15 ± 0.062. CCCC(CCC)C(=O)O [Valproic acid] was tested, and the growth was 0.41 ± 0.01. Compound Cc1[nH]cnc1CN1CCc2c(c3ccccc3n2C)C1=O [Alosetron hydrochloride] has a growth of 0.387 ± 0.012. Compound CN(C)c1nc(N(C)C)nc(N(C)C)n1 [Altretamine] has a growth of 0.404 ± 0.017. Cc1nnc(NS(=O)(=O)c2ccc(N)cc2)s1 [Sulfamethizole] gave a growth of 0.411 ± 0.011. In the case of CCC1=C(C)CN(C(=O)NCCc2ccc(S(=O)(=O)NC(=O)N[C@H]3CC[C@H](C)CC3)cc2)C1=O [Glimepiride], the growth is reported as 0.411 ± 0.0056. CC1CC(OC(=O)c2ccccc2O)CC(C)(C)C1 (stereo not given) [Homosalate] gave a growth of 0.3918 ± 0.0032. Compound CCCN(CCC)C(=O)C(CCC(=O)O)NC(=O)c1ccccc1 (stereo not given) [Proglumide] has a growth of 0.415 ± 0.021. For NCCc1ccc(O)c(O)c1 [Dopamine hydrochloride], the growth was 0.4196 ± 0.0037. With OCCN1CCN(CCCN2c3ccccc3Sc3ccc(Cl)cc32)CC1 [Perphenazine] the growth was 0.285 ± 0.2. In the case of CCN(CC)CCOC(=O)C1(C2CCCCC2)CCCCC1 [Dicyclomine hydrochloride], the growth is reported as 0.393 ± 0.017. Cc1cc(-c2ccccc2)nnc1NCCN1CCOCC1 [Minaprine dihydrochloride] gave a growth of 0.409 ± 0.0057. Compound CCC1(C)CC(=O)NC1=O (stereo not given) [Ethosuximide] has a growth of 0.4152 ± 0.0041. For COc1nc(C)nc(Cl)c1NC1=NCCN1 [Moxonidine], the growth was 0.411 ± 0.015. COC(=O)Nc1nc2cc(C(=O)c3cccs3)ccc2[nH]1 [Nocodazole] showed a growth of 0.419 ± 0.0079. CCN(CC)C(=O)/C(C#N)=C/c1cc(O)c(O)c([N+](=O)[O-])c1 [Entacapone] gave a growth of 0.195 ± 0.011. Work on CCN(CC)CCOC(=O)C(c1ccccc1)C1CCCCC1 (stereo not given) [Drofenine hydrochloride] yielded a growth of 0.407 ± 0.019. Compound Cc1c(Cl)cccc1Nc1ncccc1C(=O)O [Clonixin Lysinate] has a growth of 0.283 ± 0.023. For Cn1cnc2c1c(=O)[nH]c(=O)n2C [Theobromine], the growth was 0.404 ± 0.014. Compound COc1cc(N)c(Cl)cc1C(=O)NC1CCN(Cc2ccccc2)CC1 [Clebopride maleate] has a growth of 0.397 ± 0.0065. In the case of CCN1CCN(c2cc3c(cc2F)c(=O)c(C(=O)O)cn3C2CC2)CC1 [Enrofloxacin], the growth is reported as 0.05387 ± 0.00035. Nc1ccn([C@H]2CC[C@@H](CO)O2)c(=O)n1 [Zalcitabine] showed a growth of 0.409 ± 0.016. COCCOC(=O)C1=C(C)NC(C)=C(C(=O)OC(C)C)C1c1cccc([N+](=O)[O-])c1 (stereo not given) [Nimodipine] gave a growth of 0.404 ± 0.025. C[C@H]1O[C@@H](O[C@H]2[C@@H](O)C[C@H](O[C@H]3[C@@H](O)C[C@H](O[C@H]4CC[C@@]5(C)[C@H](CC[C@@H]6[C@@H]5C[C@@H](O)[C@]5(C)[C@@H](C7=CC(=O)OC7)CC[C@]65O)C4)O[C@@H]3C)O[C@@H]2C)C[C@H](O)[C@@H]1O [Digoxin] gave a growth of 0.414 ± 0.0055. In the case of COc1cccc2c1C(=O)c1c(O)c3c(c(O)c1C2=O)C[C@@](O)(C(C)=O)C[C@@H]3O[C@H]1C[C@H](N)[C@H](O)[C@H](C)O1 [Daunorubicin hydrochloride], the growth is reported as 0.0571 ± 0.0011. O=C(CCNNC(=O)c1ccncc1)NCc1ccccc1 [Nialamide] gave a growth of 0.431 ± 0.0058. For CC(=O)S[C@@H]1CC2=CC(=O)CC[C@]2(C)[C@H]2CC[C@@]3(C)[C@@H](CC[C@@]34CCC(=O)O4)[C@H]12 [Spironolactone], the growth was 0.389 ± 0.026. For CCN1CCCC1CNC(=O)c1cc(S(N)(=O)=O)ccc1OC (stereo not given) [Sulpiride], the growth was 0.419 ± 0.0074. COc1ncnc(NS(=O)(=O)c2ccc(N)cc2)c1OC [Sulfadoxine] gave a growth of 0.4331 ± 0.0033. C[C@@H]1C[C@H]2[C@@H]3C[C@H](F)C4=CC(=O)C=C[C@]4(C)[C@@]3(Cl)[C@@H](O)C[C@]2(C)[C@H]1C(=O)COC(=O)C(C)(C)C [Clocortolone pivalate] showed a growth of 0.433 ± 0.0058.
